# Source: the supplement of paper PMC3334620
# The full ranking holds about 33,000 sequences; the median of “E-score (-0.5 to 0.5)” is about -0.015, and the highest 2% start at about 0.3. Only a selection was taken, and the highest values are over-represented in it overall.
# Target: T1, Abf1 (UniProt P14164)
# T1 sequence: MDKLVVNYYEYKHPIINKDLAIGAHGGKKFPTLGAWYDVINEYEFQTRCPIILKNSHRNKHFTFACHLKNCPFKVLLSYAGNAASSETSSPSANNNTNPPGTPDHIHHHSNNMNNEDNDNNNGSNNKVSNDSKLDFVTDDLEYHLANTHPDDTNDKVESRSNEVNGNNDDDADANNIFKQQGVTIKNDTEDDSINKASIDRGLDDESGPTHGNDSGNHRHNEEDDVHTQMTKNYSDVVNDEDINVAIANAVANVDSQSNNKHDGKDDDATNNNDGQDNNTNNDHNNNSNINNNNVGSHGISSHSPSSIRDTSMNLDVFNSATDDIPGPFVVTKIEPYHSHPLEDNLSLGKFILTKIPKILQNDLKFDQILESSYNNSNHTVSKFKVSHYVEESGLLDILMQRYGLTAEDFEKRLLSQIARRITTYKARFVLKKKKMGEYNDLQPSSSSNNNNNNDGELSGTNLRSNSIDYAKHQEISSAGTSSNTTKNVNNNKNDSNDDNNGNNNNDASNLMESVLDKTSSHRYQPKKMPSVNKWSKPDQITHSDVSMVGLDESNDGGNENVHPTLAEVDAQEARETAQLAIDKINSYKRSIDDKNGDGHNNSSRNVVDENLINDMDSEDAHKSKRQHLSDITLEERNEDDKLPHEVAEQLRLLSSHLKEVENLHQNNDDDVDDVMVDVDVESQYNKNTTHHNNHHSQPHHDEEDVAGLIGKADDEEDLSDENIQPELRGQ
# Assay: PBM E-score (8-mer binding enrichment) (E-score (-0.5 to 0.5)); higher = stronger / more preferred TF binding
# Conditions: protein concentration: 200 nM; construct: GST-full length
# How it was run: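 Yeast transcription factors, full-length or as DNA-binding domains, were expressed with a GST tag using PURExpress in vitro transcription/translation. At about 100-200 nM they were applied to universal all-10-mer Agilent arrays, double-stranded by primer extension on fresh or once-stripped slides. Fluorescent anti-GST detected bound protein, and masliner normalised the scans. E-scores for ungapped eight-base words, pooled with reverse complements, came from the Universal PBM Analysis Suite.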
row,Sequence,PBM E-score
1,AAGTGACC,0.252
2,ATCACGTC,0.336
3,CACACGGA,0.0992
4,ACCCTACA,-0.153
5,TGAGAGCA,-0.0853
6,GATAGGAC,-0.123
7,TATCGTGA,0.286
8,ACTGATAT,0.108
9,ATTACGGA,0.303
10,GCTCACTA,0.0163
11,ACGTACAA,0.218
12,CTGCCCTA,-0.132
13,CCGGAAGA,0.0618
14,CAACAAAC,-0.112
15,TACGGCGA,0.313
16,AATAGTGA,0.358
17,ACGATCAC,0.274
18,GCGCTGTA,-0.132
19,AAATACGT,0.039
20,ACGACTCG,0.144
21,ACTCGTAT,0.305
22,CACGGACG,0.337
23,ACGATGGG,-0.08
24,CGTATGAA,0.426
25,CCACTCTC,-0.22

row,Sequence,PBM E-score
1,ATATATAC,0.262
2,AAGATAGG,-0.151
3,AAGTGAAT,0.16
4,CTCGTCAC,0.336
5,CGACGACG,0.177
6,AATCGTCC,0.168
7,AAACCGAC,-0.0139
8,GGTGTACA,-0.178
9,CAATCTAC,-0.0654
10,GCAAGCGC,-0.201
11,ATGGGTTC,-0.0947
12,TCTCATCA,0.145
13,GGGCCGTA,0.244
14,AGTCGTAC,0.169
15,AGATAATA,0.107
16,AGACTTTG,0.0104
17,ATGTACGC,0.027
18,CACCAATG,0.0285
19,CACATCAC,0.244
20,GCTCGTGA,0.0759
21,ATCACTTA,0.355
22,GGATAAAA,0.158
23,CAAACGAC,0.198
24,GTCGCGAC,0.32
25,AAAGTGAT,0.397

row,Sequence,PBM E-score
1,CTGATCTA,-0.106
2,AAATCGTG,0.192
3,CCATTTAG,-0.118
4,AAATCACA,0.0176
5,ACGACGGA,0.251
6,CATGACGA,0.374
7,ATACCGGC,0.0536
8,TAATGACA,0.376
9,AACCGTCC,-0.0986
10,CACGCCGG,-0.0297
11,CAGATGAC,0.058
12,CGTGCGAG,0.137
13,AACCGTGG,-5e-05
14,TGATGTAA,0.145
15,ACGTATAT,0.193
16,CAATGAAC,-0.0206
17,AACGACAA,0.308
18,GGAGCCCC,-0.293
19,ATGTAGAC,-0.0712
20,GTGCCATA,-0.14
21,AACGTTTA,-0.0328
22,CATGCCGG,-0.00463
23,AAGGGTTA,0.0193
24,GACGACGC,0.3
25,TTCCGAAA,0.104

row,Sequence,PBM E-score
1,GTAGTCAA,0.106
2,CCCTACGA,0.041
3,CGTGCACA,0.196
4,ATGTCACC,0.429
5,CAGCCGTA,0.192
6,AGTATATG,0.0541
7,AATTTGCC,-0.136
8,AGTCGTCC,0.142
9,GGTCATTA,0.134
10,ACAGTTGA,-0.00384
11,AATCACTA,0.359
12,ACGAAACA,0.245
13,GCTGAGGA,-0.131
14,CCCATTTA,-0.0213
15,ATAGTGAC,0.35
16,GCTCGTAA,0.118
17,ATGGACTC,-0.134
18,TCCGAAGA,-0.0522
19,GATGGGCC,-0.28
20,GCATCACC,-0.101
21,TATACATA,0.0494
22,ATAGTGGG,-0.075
23,TTACGTAA,0.196
24,ACCGTACC,0.118
25,CTGATATA,0.107

row,Sequence,PBM E-score
1,CAAGGAAA,-0.198
2,CGCGGGAC,-0.172
3,TCGCATAA,0.205
4,ATCACTTG,0.355
5,ACAGCTAA,-0.159
6,GGTCGTAA,0.104
7,CCGTGCAA,0.334
8,AGATACGG,0.129
9,AACATTTA,0.0911
10,AAGACGAG,-0.0454
11,CGTTGATC,0.247
12,AGGATATC,0.24
13,AAGGAACC,-0.053
14,CGTTCGAA,0.311
15,CAATACGA,0.281
16,CAATACTG,-0.239
17,CGTACGCC,0.155
18,GTAATAAA,0.313
19,AAACGATA,0.376
20,GACAGACA,0.119
21,ATCATCAC,0.393
22,AATTCTGT,-0.144
23,CCCTCGGA,0.00175
24,TGTGACAA,0.221
25,GTCACGAA,0.402

row,Sequence,PBM E-score
1,CCCGGGCC,-0.304
2,AACCGGGC,-0.103
3,GTGACAGA,0.359
4,GTGCACGA,0.187
5,GAGTGACC,0.207
6,GACGATAA,0.363
7,GACTCATA,-0.0291
8,GATGATAA,0.36
9,CAGCTCCA,-0.238
10,CGAGCGGC,-4e-05
11,ACGTGATC,0.261
12,ACATTGGG,-0.0776
13,AAGTGATC,0.41
14,GAGCCTAC,-0.171
15,ATTATGTA,0.239
16,AGCGATAG,0.0445
17,ATTGCGTG,-0.126
18,CCTCCCAG,-0.196
19,GTATACGA,0.242
20,ATATAATA,0.0977
21,TAATATGA,0.261
22,TGTACGAA,0.427
23,AGTCGCTC,-0.106
24,GACGACGA,0.251
25,CACGGCAA,0.219

row,Sequence,PBM E-score
1,CGCAAAAG,-0.0748
2,CACGACAA,0.25
3,ATCGTTCC,0.068
4,AATGATCG,0.232
5,CACGGTTC,0.154
6,TGACCGAA,0.0507
7,CAATGCGG,-0.281
8,ACGACGAA,0.373
9,AACCAGAA,0.0884
10,AGTACAAA,0.101
11,ATCACTAG,0.357
12,ACCGAGGT,-0.113
13,ATACGACC,0.239
14,AATTCCAC,0.0539
15,GCGTGACA,0.369
16,AGGTGAGG,0.115
17,AGGGGACA,-0.0441
18,CCGTGACG,0.198
19,ATCGTATC,0.242
20,CATGCTAA,0.0181
21,GGGACGAA,0.0455
22,TAACGAAA,0.243
23,CTTGATAA,0.138
24,CGAGGATC,0.101
